Most compounds without a hit are left out; they make up all but 32% or so of the library.
CYP2C19 inh – inhibitors of human CYP2C19. P33261. CYP2C19 Supersomes, luciferin-H EGE luminescence, 30 min. inhibition, % at 5 µM. actives 21% (n = 96,000). AID 778;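 active = CYP2C19 inhibition above a set limit at 5 µM in the primary screen, cut at about 50% in these data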;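 note: plate controls were negative control wells for no effect and 2.5 mM tranylcypromine positive control for full effect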
CYP2C9 activ – CYP2C9 (human) activation | recombinant CYP2C9, luciferin-H conversion, luminescence; stronger effect = higher value; factor 1 = untreated enzyme, 0 = blocked | activation factor at 5 µM | actives 1.4% (n = 96,000) | AID 1024;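 active = activation factor of 2 or more for CYP2C9 at a 5 µM dose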;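 note: 0 = sulfaphenazole-blocked wells and 1 = vehicle-only wells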
Target sequence (P11712 whole entry, looked up): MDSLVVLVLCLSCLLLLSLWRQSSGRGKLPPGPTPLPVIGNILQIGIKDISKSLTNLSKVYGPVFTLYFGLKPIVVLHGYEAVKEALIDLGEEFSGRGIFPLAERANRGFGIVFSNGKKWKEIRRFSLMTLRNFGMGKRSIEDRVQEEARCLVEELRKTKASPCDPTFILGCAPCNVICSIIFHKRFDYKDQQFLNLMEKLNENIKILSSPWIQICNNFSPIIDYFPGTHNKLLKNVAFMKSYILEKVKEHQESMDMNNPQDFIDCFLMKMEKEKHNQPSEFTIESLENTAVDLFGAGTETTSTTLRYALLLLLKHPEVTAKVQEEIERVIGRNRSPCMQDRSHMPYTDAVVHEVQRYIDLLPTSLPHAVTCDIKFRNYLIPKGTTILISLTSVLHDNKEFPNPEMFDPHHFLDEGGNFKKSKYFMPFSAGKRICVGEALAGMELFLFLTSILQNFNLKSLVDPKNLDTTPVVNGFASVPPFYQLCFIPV
PostGolgi ctrl – growth of the yeast control strain, post-Golgi counter-screen. efflux-deficient yeast background strain, growth absorbance A615, 16 h. inhibition, % at 10 µM. actives 5% (n = 98,000). AID 738
PostGolgi yeast – growth inhibition of a yeast mutant, post-Golgi transport screen; post-Golgi transport phenotypic cell assay; inhibition, % at 10 µM; actives 0.9% (n = 98,000); AID 739;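 note: yeast cells grown in 1536-well plates; yeast grown about 18 h at 30C before absorbance read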
CYP2C19 act – cytochrome P450 2C19 (human) activation. recombinant CYP2C19, luciferin-H EGE luminescence; stronger effect = higher value; 0 = fully inhibited enzyme, 1 = untreated enzyme. activation factor at 5 µM. 96,000 tested, under 10 active. AID 1025;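 active = activation factor of at least 2 at 5 µM in the primary screen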;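 note: 0 = wells with 2.5 mM tranylcypromine and 1 = vehicle-only wells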
CYP2C9 inhib – blocks human cytochrome P450 2C9. P11712. CYP2C9 Supersomes, luciferin-H conversion, luminescence. inhibition, % at 5 µM. actives 20% (n = 96,000). AID 777;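 active = blocking of liver enzyme CYP2C9 beyond about 50% at 5 µM, limit read from the data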
* = called active by the depositor; x = no result shown. Cut-off read from the data, not from the text of the source, unless noted: active = inhibition above about 30%; inactive = the rest.

SMILES	CYP2C19 inh	CYP2C9 activ	PostGolgi ctrl	PostGolgi yeast	CYP2C19 act	CYP2C9 inhib
CC1CCCCC1NC(=O)CSc1nnc(COc2ccccc2Cl)o1 (configuration not stated)	21	1.1	9	-3	0.8	-10
CCC(CO)n1c(SCc2cc(=O)oc3cc(C)ccc23)nc2ccccc2c1=O (configuration not stated)	97*	0	47*	41*	0	98*
NC(=O)c1sc2nc(N3CCCCC3)c3c(c2c1N)CCCC3	43	0.3	44*	-4	0.6	68*
CCOC(=O)c1ccc(S(=O)(=O)N2CCN(C)CC2)cc1	2	1	-3	-5	1	-4
COc1ccc(C(C)(C)C)cc1NC(=O)c1ccoc1C	62*	0.6	22	0	0.4	39
O=C(Nc1ccccc1)c1ccccc1OCC(O)CN1C(=O)c2ccccc2S1(=O)=O (configuration not stated)	63*	0.2	6	4	0.4	76*
COCCn1c(CNc2ccc(F)cc2)nnc1SCC(=O)Nc1ccc(OC)cc1OC	-10	1.1	-1	0	1.1	-10
CCOc1ccccc1NC(=S)/C(=C(\[O-])c1ccc2c(c1)OCCO2)[n+]1ccc(CC)cc1	59*	0.4	19	-5	0.4	62*
O=C(O)c1cccn1Cc1ccccc1F	-10	1.1	2	0	1.1	-8
OCCNc1nc(SCc2ccccc2)nc2sc3c(c12)CCC3	47	0.3	74*	-1	0.5	68*
Cc1cc(C)nc(SCC(=O)Oc2ccc3oc(=O)cc(C)c3c2)n1	0	2.5*	1	-1	1	-152
COc1ccc(NC(=O)N2CCC(c3nc(-c4cccs4)no3)CC2)cc1	69*	0.5	-4	15	0.3	55*
COc1ccc(C2=NO[C@@H]3C(=O)N(c4ccc(C)cc4C)C(=O)[C@H]23)cc1OC	-1	1	-3	-1	1	0
C=CCOC(=O)C1=C(C)NC(SCC(=O)Nc2nccs2)=C(C#N)C1c1cccs1 (configuration not stated)	17	0.8	5	7	0.8	16
COc1ccccc1CC(=O)O/N=C(\N)Cc1cccc2ccccc12	-3	1.1	30*	-3	1	-6
O=C(CCSc1ccccc1)Nc1ccc(OCc2ccccc2)cc1	-5	0.9	12	-6	1	6
O=C(Nc1nnc(CCN2CCCCC2)s1)C1CCCCC1	12	1	5	-10	0.9	5
COc1cccc(NC(=O)CCN2C(=O)c3ccccc3S2(=O)=O)c1	50	0.8	13	-4	0.5	18
Cc1c(Cl)c([N+](=O)[O-])nn1CC(=O)NC12CC3CC(CC(C3)C1)C2	79*	0.8	13	6	0.2	24
CCSC1=C(C#N)C(c2cccs2)C(C(=O)OC)=C(C)N1 (configuration not stated)	88*	0.1	14	10	0.1	91*
CCN=C(Nc1ccc2c(c1)OCO2)SC1CC(=O)N(c2ccccc2F)C1=O (configuration not stated)	47	0	17	-1	0.5	100*
Cc1nonc1OCCNC(=O)C12CC3CC(CC(C3)C1)C2	8	1	10	-10	0.9	-3
CCCCS(=O)CC(O)COc1ccc(C(C)(C)C)cc1 (configuration not stated)	58*	0.9	22	16	0.4	8
CCOC(=O)c1ccc(COC(=O)CNC(=O)CNC(=O)c2ccc(OC)cc2)o1	31	0.5	0	-13	0.7	46
Cc1cccc(C(=O)O/N=C/c2c(N3CCOCC3)n(C)c3ccccc23)c1	31	0.1	19	9	0.7	85*
SMILES	CYP2C19 inh	CYP2C9 activ	PostGolgi ctrl	PostGolgi yeast	CYP2C19 act	CYP2C9 inhib
O=C(COC(=O)c1ccccn1)NC1CCCCC1	28	0.2	1	-1	0.7	77*
COC(=O)c1sccc1NC(=O)CSc1ccccc1NS(=O)(=O)c1ccc(Cl)cc1	59*	0.2	22	21	0.4	84*
Cn1c(=O)n(CCOc2ccccc2Cl)c2ccccc21	96*	0.1	11	-4	0	86*
CCC(C)C(=O)Nc1nc(C)c(-c2csc(Nc3ccc(Cl)cc3)n2)s1 (configuration not stated)	40	0.4	24	0	0.6	58*
COc1ccccc1NC(=O)N1CCCC1C(=O)NCc1ccc(F)cc1 (configuration not stated)	28	1.5	1	15	0.7	-46
Cc1cccc(NC(=O)CSc2nnc(-c3ccncc3)n2C)c1	80*	0.5	-3	0	0.2	52*
Brc1ccc(-c2noc(CCc3ccccc3)n2)o1	47	0.9	3	-8	0.5	10
CCN(CC)c1ccc(CNc2ccc(Br)cn2)cc1	80*	0.4	7	-9	0.2	63*
O=C(Nc1ccc(Oc2ccc(NC(=O)c3ccco3)c(NC(=O)c3ccco3)c2)cc1)c1ccco1	51*	0.3	5	-11	0.5	73*
CN1CCN(NC(=O)c2ccc(Cl)c([N+](=O)[O-])c2)CC1	-2	1.3	2	5	1	-30
CCOC(=O)CSC1=NC(=O)/C(=C\c2ccc(OC(C)=O)cc2)S1	14	0.9	3	11	0.9	10
O=C1CC(N2CCN(S(=O)(=O)c3ccc(Cl)cc3)CC2)C(=O)N1CCc1ccccc1 (configuration not stated)	x	x	17	5	x	x
O=C(NCc1n[nH]c(=S)n1-c1ccc(F)cc1)c1ccco1	20	1.1	13	0	0.8	-7
CCC(C)(C)n1nnnc1CN(Cc1cccs1)Cc1cc2cc(OC)ccc2[nH]c1=O	70*	0.4	5	-3	0.3	59*
COc1cc(NC(=O)c2cnn3c(C)cc(C)nc23)c(OC)cc1Cl	22	0.9	41*	0	0.8	11
COc1ccc(CNC(=O)C2CCCN2C(=O)NC2CCCCC2)cc1 (configuration not stated)	13	0.9	13	-1	0.9	5
COc1ccc(S(=O)(=O)n2nc(OC(=O)c3ccc(C)cc3)cc2N)cc1	1	0.2	1	-3	1	81*
COCCn1c(SCC(=O)NCc2cccs2)nnc1-c1ccc(OC)cc1	5	1	1	-5	1	4
Cc1cccc(N2CCN(C(=O)Cn3cccc3C(=O)c3ccccc3)CC2)c1C	42	1.2	18	2	0.6	-20
Cc1ccc(NS(=O)(=O)c2ccc(C(=O)N3CCN(c4ccccn4)CC3)cc2)cc1	12	0.5	-10	5	0.9	47
CCCCCn1c(CN(C)Cc2ccccc2)nc2c1c(=O)n(C)c(=O)n2C	82*	0	17	-5	0.2	100*
